{"source": "PubChem BioAssay (NCATS)", "note": "Inconclusive results are not listed. Calls of active or inactive are those of the source. Calls come from the whole dose curve; as a rule, active = well fitted cell-killing curve with a large enough effect; inconclusive = small, poorly fitted or top-dose-only effect, or effect the other way; inactive = no such curve, though single readings can be large or run the other way. Potency is the fitted concentration of half-maximal effect.", "data": [{"test": "Quantitative highthroughput screen to assess conditional lethalithy of SEM cells grown in RPMI1640 with dialyzed fetal bovine serum (RPMI+ds) (AID 1963884); note: nearly all actives have a fitted effect of over 35% in size", "settings": "SEM B-ALL cells, RPMI+dialyzed FBS, CellTiter-Glo viability, 48 h; series mostly up to 45.8 µM", "text": "Assay Provider: Jason Cantor Ph.D.\nDepartment of Biochemistry\nUniversity of Wisconsin-Madison, Madison, WI, USA\nChemical screening studies have identified drug sensitivities across hundreds of cancer cell lines but most putative therapeutics fail to translate. Discovery and development of drug candidates in models that more accurately reflect nutrient levels in human blood is a major challenge. Here we performed high-throughput screens in conventional versus Human Plasma-Like Medium (HPLM) to identify compounds that were \"missed\" when screening using the artificial culture condition. Sets of conditional anticancer compounds spanned phases of clinical development and included non-oncology drugs were assessed. […] We also traced conditional phenotypes for several chemotherapeutics to availability of HPLM-specific metabolites and confirmed others for compounds whose reported targets are encoded by nonessential genes. Our findings establish generalizable strategies for exploiting conditional lethality in HPLM to reveal therapeutic candidates and mechanisms of action in cancer cells.\nDescribed herein are the results of each viability screens against three cell lines: NOMO1 (an acute myeloid leukemia cell line); P12-Ichikawa (a T-cell acute lymphoblastic leukemia); and SEM (a B-cell ALL). Each assay was screened using 3 different cell culture media: homemade human plasma-Like medium with 10% dialyzed fetal bovine serum (HPLM+ds); RPMI1640 with 10% untreated FBS and 5mM glucose (RPMI+s); and RPMI1640 with 10% dialyzed fetal bovine serum and 5 mM glucose (RPMI+ds).\nPROTOCOL TABLE (as described by Inglese J, Shamu CE and Guy RK. 2007)\nSEQUENCE No. (e.g., 1, 2, 3, etc.); […] (e.g., Cells, Incubation, Reagent, etc.); VALUE and DESCRIPTION.\n1; Cells; 5 uL; white, solid bottom 1536-well Greiner assay plate.\n2; Compounds; 23 nL; Kalypsis pin tool (Wako USA) equipped with a 1536-well pin head to transfer to the assay plates.\n3; Incubation; 48 hours; 37C incubation.\n4; Reagent; 3 uL; CellTiter Glo (Promega).\n5; Incubation; 5 min, room temperature\n6; Detection; Luminescence, Viewlux PerkinElmer.\nNOTES (numbers refer to Sequence numbers above)\n1. Briefly, 5 ul of cell reagent was dispensed using a Multidrop Combi Dispenser. The NOMO1 and SEM cells were plated at 500 cells/well and the P12-Ichikawa line at 1000 cells/well.\n2. After seeding the cells, 23 nL of MIPE 4.1 library compounds (in DMSO) were added to each plate using a Kalypsys 1536 Pintool dispenser. Bortezomib at final concentration of […] and DMSO were added to each plate as positive and negative controls respectively. For each screen, MIPE 4.1 compounds were added over an eleven-point concentration range […] in 3-fold dilutions.\n3. Each plate was covered with a stainless steel gasketed lid to prevent evaporation and incubated for 48 hour at 37C, 95% relative humidity, and 5% CO2.\n4-5. Three microliter CellTilter-GloTM luminescent substrate mix (Promega) reagent was added to the assay plate and incubated at room temperature for 5 min.\n6. The luminescence signal was measured using a ViewLux (PerkinElmer) multiplate reader with a 2 second exposure time per plate. Data for each compound were normalized as percent viability such that measurements for DMSO and the empty well controls in each plate were defined as 100% and 0%, respectively.", "values": [{"smiles": "CC(C)[C@H](CO)Nc1nc(Nc2cccc(Cl)c2)c2ncn(C(C)C)c2n1", "Potency": "0.418 µM (active)"}, {"smiles": "Cc1cncc2cccc(S(=O)(=O)N3CCCN(C(=O)CN)C[C@@H]3C)c12", "Potency": "4.18 µM (active)"}, {"smiles": "CCOC(=O)N1CCN([N+]([O-])=NOc2ccc([N+](=O)[O-])cc2C#N)CC1", "Potency": "1.05 µM (active)"}, {"smiles": "CNC(=O)c1ccccc1Sc1ccc2c(C=Cc3ccccn3)n[nH]c2c1", "Potency": "4.69 µM (active)"}, {"smiles": "O=C(c1ccccc1)c1ccc2n1CCC2C(=O)O", "note": "(stereo not given)", "Potency": "4.69 µM (active)"}, {"smiles": "COc1cccc(N(C)C(=S)Oc2ccc3c(c2)CCCC3)n1", "Potency": "inactive"}, {"smiles": "CS(=O)c1ccc(-c2nc(-c3ccc(F)cc3)c(-c3ccncc3)[nH]2)cc1", "note": "(stereo not given)", "Potency": "5.4 µM (active)"}, {"smiles": "Cc1cc(Cl)ccc1OCCCC(=O)NO", "Potency": "9.35 µM (active)"}, {"smiles": "COc1ccc(-c2oc3cc(OC)ccc3c2C(=O)c2ccc(C#N)cc2)cc1", "Potency": "inactive"}, {"smiles": "Cn1cc(C=CC(=O)c2cccc(F)c2)cc1C=CC(=O)NO", "Potency": "inactive"}, {"smiles": "CC(C)N(CC[C@H](c1ccccc1)c1cc(CO)ccc1O)C(C)C", "Potency": "inactive"}, {"smiles": "C[C@]12CCC(=O)C=C1[C@@H]1CC1[C@H]1[C@H]3[C@@H]4C[C@H]4[C@@]4(CCC(=O)O4)[C@@]3(C)CC[C@H]12", "note": "(stereo not given in full)", "Potency": "inactive"}, {"smiles": "C[C@@]12C[C@@]3(O)O[C@@H](O1)[C@]1(COC(=O)c4ccccc4)[C@@H]3C[C@@]12O[C@@H]1O[C@H](CO)[C@@H](O)[C@H](O)[C@@H]1O", "Potency": "inactive"}, {"smiles": "Cc1nc(NC(=O)N2CCC[C@@H]2C(N)=O)sc1-c1ccnc(C(C)(C)C(F)(F)F)c1", "Potency": "2.96 µM (active)"}, {"smiles": "NS(=O)(=O)c1cc2c(cc1Cl)NC=NS2(=O)=O", "Potency": "inactive"}, {"smiles": "C=C1[C@H](n2cnc3c(=O)[nH]c(N)nc32)C[C@H](O)[C@H]1CO", "Potency": "0.0469 µM (active)"}, {"smiles": "COc1cc2c(Nc3ccc(Cl)c(Cl)c3F)ncnc2cc1OCC1C[C@@H]2CN(C)C[C@@H]2C1", "note": "(stereo not given in full)", "Potency": "20.9 µM (active)"}, {"smiles": "Cc1cc2c(F)c(Oc3ncnn4cc(OC[C@@H](C)O)c(C)c34)ccc2[nH]1", "Potency": "9.35 µM (active)"}, {"smiles": "CN1CCCN(C(=O)c2cccc(-c3ccc(C=C4C(=O)Nc5ccc(Cl)cc54)o3)c2)CC1", "Potency": "1.87 µM (active)"}, {"smiles": "CCCCC(CC)COC(=O)C(C#N)=C(c1ccccc1)c1ccccc1", "note": "(stereo not given)", "Potency": "inactive"}, {"smiles": "Nc1cc(C(Cl)=C(Cl)Cl)c(S(N)(=O)=O)cc1S(N)(=O)=O", "Potency": "4.18 µM (active)"}, {"smiles": "O=C(O)C=Cc1ccc(Cn2ccnc2)cc1", "Potency": "inactive"}, {"smiles": "Clc1ccc(C(Cn2ccnc2)OCc2c(Cl)cccc2Cl)c(Cl)c1", "note": "(stereo not given)", "Potency": "inactive"}, {"smiles": "CO[C@@H]1C(N(C)C(=O)c2ccccc2)C[C@H]2O[C@]1(C)n1c3ccccc3c3c4c(c5c6ccccc6n2c5c31)C(=O)NC4=O", "note": "(stereo not given in full)", "Potency": "3.72 µM (active)"}, {"smiles": "O=C1NC(=O)C(=Cc2ccc3nccc(-c4ccncc4)c3c2)S1", "Potency": "0.833 µM (active)"}, {"smiles": "O=C(Nc1cc(C(F)(F)F)cc(C(F)(F)F)c1)c1cc(Cl)ccc1O", "Potency": "4.18 µM (active)"}, {"smiles": "Cc1cc(Nc2nc(N[C@@H](C)c3ccc(F)cc3)c(C#N)cc2F)n[nH]1", "Potency": "2.64 µM (active)"}, {"smiles": "CC(C)(C)c1cc(C(=O)O)c(NC(=O)Nc2ccc3[nH]ncc3c2)s1", "Potency": "inactive"}, {"smiles": "NCCCC(N)(C(=O)O)C(F)F", "note": "(stereo not given)", "Potency": "inactive"}, {"smiles": "CCc1cccc(CC)c1NC(=O)N1Cc2[nH]nc(NC(=O)c3ccc(N4CCN(C)CC4)cc3)c2C1", "Potency": "1.66 µM (active)"}, {"smiles": "O=P(O)(O)C(O)(Cn1ccnc1)P(=O)(O)O", "Potency": "inactive"}, {"smiles": "Cc1cc(Nc2cc(N3CCN(C)CC3)nc(C=Cc3ccccc3)n2)n[nH]1", "Potency": "0.429 µM (active)"}, {"smiles": "Cc1noc(-c2ccc(CSCCC(=O)O)cc2)c1NC(=O)OC(C)c1ccccc1Cl", "note": "(stereo not given)", "Potency": "inactive"}, {"smiles": "COC(=O)C1=C(C)NC(C)=C(C(=O)OC(C)C)C1c1cccc2nonc12", "note": "(stereo not given)", "Potency": "inactive"}, {"smiles": "COc1cc(C[C@@H](CO)[C@H](CO)Cc2ccc(O)c(OC)c2)ccc1O", "Potency": "inactive"}, {"smiles": "N#Cc1c(O)c2c(-c3ccc(-c4ccccc4O)cc3)csc2[nH]c1=O", "Potency": "inactive"}, {"smiles": "NC(=O)C1CCCc2c1[nH]c1ccc(Cl)cc21", "note": "(stereo not given)", "Potency": "4.18 µM (active)"}, {"smiles": "CCN(CC)CCCCNc1ncc2c(n1)N(C)C(=O)N(c1c(Cl)c(OC)cc(OC)c1Cl)C2", "Potency": "14.8 µM (active)"}, {"smiles": "CN(C)C/C=C/C(=O)Nc1ccc(C(=O)Nc2cccc(Nc3ncc(Cl)c(-c4c[nH]c5ccccc45)n3)c2)cc1", "Potency": "0.166 µM (active)"}, {"smiles": "CNC1[C@H](O)C(O[C@@H]2C(O)C(O[C@H]3O[C@H]([C@@H](C)NC)CC[C@H]3N)[C@@H](N)C[C@H]2N)OC[C@]1(C)O", "note": "(stereo not given in full)", "Potency": "inactive"}]}]}
